This note sets out measurements from ChEMBL document CHEMBL3988442, “University of Dundee, Small-Polar-MMV Screening Library” (2021).

The first assay deals with T1, Aspartate--tRNA(Asp/Asn) ligase (Mycobacterium tuberculosis (strain ATCC 25618 / H37Rv)) (UniProt P9WFW3).
T1 sequence (whole entry): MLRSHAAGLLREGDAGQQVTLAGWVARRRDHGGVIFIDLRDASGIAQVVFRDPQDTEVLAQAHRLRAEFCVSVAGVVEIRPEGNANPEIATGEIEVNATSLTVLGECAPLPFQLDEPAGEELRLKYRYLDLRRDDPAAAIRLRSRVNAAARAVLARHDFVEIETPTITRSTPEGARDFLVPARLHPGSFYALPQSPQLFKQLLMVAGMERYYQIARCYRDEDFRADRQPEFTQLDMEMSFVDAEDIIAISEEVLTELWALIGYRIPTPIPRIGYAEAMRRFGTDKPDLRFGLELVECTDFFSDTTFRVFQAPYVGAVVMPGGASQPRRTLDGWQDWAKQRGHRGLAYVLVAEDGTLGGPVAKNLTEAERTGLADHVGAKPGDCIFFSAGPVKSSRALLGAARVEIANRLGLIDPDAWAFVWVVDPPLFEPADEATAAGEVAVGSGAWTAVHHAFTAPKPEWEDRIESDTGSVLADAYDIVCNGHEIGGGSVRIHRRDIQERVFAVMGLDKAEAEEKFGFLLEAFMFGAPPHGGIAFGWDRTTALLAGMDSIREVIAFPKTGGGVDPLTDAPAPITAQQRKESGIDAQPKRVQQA
Briefly: Assay for Asp RNA synthetase-1 from Mycobacterium tuberculosis. In kind it is functional. Particulars: 30 µM. On the set-up: scale not given: direction of the effect not stated beside the values.
For `O=C(CN1CCC(C(=O)c2cc(F)ccc2F)CC1)NC1CCCC1`, the Percent Effect is -0.27%.

As for `COCCc1noc(CNC2CCCN(c3cccnn3)C2)n1` (stereo not given), the Percent Effect was -0.981%.

On to `Cc1ccc(Cl)cc1N1CCC(CNC(=O)CCn2ccnn2)C1` (stereo not given), for which the Percent Effect stood at 2.9%.

Take `COc1cccc2c1ccn2CC(=O)N[C@@H](CCSC)C(=O)O`: the Percent Effect amounted to 6.16%.

Take `Cc1ccoc1C(=O)N1CCO[C@H]2[C@H](OCC3CCOCC3)CC[C@@H]21`: the Percent Effect was -4.72%.

As to `CS(=O)(=O)c1ccc(CNC(=O)N2CCC(c3ccccc3)CC2)cc1`, the Percent Effect is -2.06%.

Regarding `Cc1nc(C)n(CC2CN(c3nnc(C)c(C)c3C#N)CCO2)n1` (stereo not given), the Percent Effect is -1.7%.

In the case of `O=C1CCSCC(C(=O)N2CCCC2)N1` (stereo not given), the Percent Effect is -3.45%.

For the compound `O=C(c1cc[nH]n1)N1CCCC(c2cccc(-n3ccnc3)n2)C1` (stereo not given), the Percent Effect was -2.72%.

For the compound `Cc1cccc(OCCC(=O)N2CCN(S(=O)(=O)N(C)C)CC2)c1C`, the Percent Effect is -1.74%.

As to `CCN1C[C@H]2CCN(C(C)=O)CC[C@H]2S1(=O)=O`, the Percent Effect is -0.319%.

As for `COc1ccccc1CNC(=O)N1CCCC(c2nncn2C)C1` (stereo not given), the Percent Effect is -4.33%.

Turning to `Cc1nn(C)c(C)c1C1CCCN1Cc1nc(-c2ccco2)oc1C` (stereo not given), the Percent Effect was -1.54%.

Consider `Cc1nc(C)n(CC2CCCCN2CCS(C)(=O)=O)n1` (stereo not given), for which the Percent Effect is -3.09%.

`COCCN1C(=O)[C@]2(CC[C@@H]3CN(C(=O)NCC(C)C)C[C@@H]32)N=C1C`: the Percent Effect is -3.99%.

Consider `O=C(c1ccnnc1)N1C[C@@H](OCC2CCOCC2)[C@H]2OCCC[C@H]21`, for which the Percent Effect was -5.57%.

Regarding `CCOC(=O)c1sc2ccsc2c1CNC(=O)C(C)(C)C#N`, the Percent Effect stood at 0.67%.

On to `Cc1cc(C)n(CCC(=O)N2CCCC(n3cncn3)C2)n1` (stereo not given), for which the Percent Effect was -6.22%.

For `CC(C)(C)NC(=O)C1CSCN1S(=O)(=O)c1cccc(F)c1` (stereo not given), the Percent Effect is 10.2%.

Regarding `CO[C@@H]1CC[C@@H](N(C)C(=O)COc2ccc(F)cc2)[C@H]1O`, the Percent Effect is 3.81%.

As to `O=C1NCCCCC1Sc1nnc(C2CC2)n1C1CC1` (stereo not given), the Percent Effect is -6.09%.

Regarding `CC(NCc1ccc(Cl)o1)c1nnc2n1CCCC2` (stereo not given), the Percent Effect was -3.67%.

With `CC(NC(=O)Cc1cccs1)c1nnc2n1CCCCC2` (stereo not given), the Percent Effect was -4.69%.

Take `CN(Cc1ccccc1)C1COC2(CCN(Cc3nccs3)CC2)C1` (stereo not given): the Percent Effect is -2.36%.

As for `Cn1cc(CNCCOc2ccc(F)c(F)c2)c(-c2cccnc2)n1`, the Percent Effect was 7.32%.

Regarding `CCn1cc(N2Cc3nc(N4CCOCC4)ncc3C2=O)cn1`, the Percent Effect is -3.92%.

Regarding `Cc1ncnc2c1CCN(c1cc(C(F)(F)F)ncn1)CC2`, the Percent Effect was determined as 3.84%.

With `CC(=O)N(Cc1ncc(C)o1)C1CCN(Cc2cccc(C#N)c2)C1` (stereo not given), the Percent Effect amounted to 0.127%.

As for `COC(=O)NCc1cc2n(n1)CCCN(C(C)=O)C2`, the Percent Effect was -4.82%.

In the case of `Cc1cccnc1NC(=O)NC(C)Cn1cccn1` (stereo not given), the Percent Effect was -3.52%.

With `CN(C)S(=O)(=O)N1C[C@@H]2CC[C@H](C1)N(Cc1ccc3nsnc3c1)C2`, the Percent Effect was -2.42%.

For the compound `COc1ncccc1CN1CCn2c(Cn3cncn3)cnc2C1`, the Percent Effect is -2.81%.

Take `Cc1nc(C)n(CC2CN(Cc3cccc4c3OCCO4)CCO2)n1` (stereo not given): the Percent Effect is -4.36%.

As to `Cc1nc(CN(C)C2CCCN(c3cccnn3)C2)no1` (stereo not given), the Percent Effect is -6.37%.

Turning to `Cc1ccsc1C(=O)N1C[C@@H]2CN(Cc3ccoc3)CCO[C@@H]2C1`, the Percent Effect was -1.39%.

On to `CC1COCCN1Cc1nc(-c2cccs2)no1` (stereo not given), for which the Percent Effect came to 14.7%.

Regarding `CCN(Cc1ccco1)C(=O)NCc1nnc2n1CCC2`, the Percent Effect came to 0.859%.

With `COCc1nc(C(=O)N2CCCCC2Cn2cc(C)cn2)cs1` (stereo not given), the Percent Effect was found to be 0.0865%.

Take `CCOc1cccc(C(=O)N2CCN(c3nccc(OC)n3)CC2)c1`: the Percent Effect came out at 7.36%.

Take `CC(C)CCN1CCNC(=O)C1CC(=O)N1CCc2sccc2C1` (stereo not given): the Percent Effect was -3.89%.

The target of a further assay is Shiga toxin 2 (Escherichia coli O157:H7) (UniProt P09385+P09386). Briefly: E. coli 0.157:H7 Shiga Toxin SOP - stx2 screening assay. Particulars: 30 µM. Further details: scale not given: direction of the effect not stated beside the values. In kind it is functional.
Regarding `O=C(CN1CCC(C(=O)c2cc(F)ccc2F)CC1)NC1CCCC1`, the Percent Effect was -63.4%.

In the case of `COCCc1noc(CNC2CCCN(c3cccnn3)C2)n1` (stereo not given), the Percent Effect is -59%.

For `Cc1ccc(Cl)cc1N1CCC(CNC(=O)CCn2ccnn2)C1` (stereo not given), the Percent Effect is -49.4%.

Take `COc1cccc2c1ccn2CC(=O)N[C@@H](CCSC)C(=O)O`: the Percent Effect is -11.2%.

`Cc1ccoc1C(=O)N1CCO[C@H]2[C@H](OCC3CCOCC3)CC[C@@H]21`: the Percent Effect was -15.8%.

As to `CS(=O)(=O)c1ccc(CNC(=O)N2CCC(c3ccccc3)CC2)cc1`, the Percent Effect worked out at 7.64%.

For `Cc1nc(C)n(CC2CN(c3nnc(C)c(C)c3C#N)CCO2)n1` (stereo not given), the Percent Effect came out at 27.3%.

On to `O=C1CCSCC(C(=O)N2CCCC2)N1` (stereo not given), for which the Percent Effect was -6.39%.

For `O=C(c1cc[nH]n1)N1CCCC(c2cccc(-n3ccnc3)n2)C1` (stereo not given), the Percent Effect stood at 9.34%.

Turning to `Cc1cccc(OCCC(=O)N2CCN(S(=O)(=O)N(C)C)CC2)c1C`, the Percent Effect was -7.47%.

For the compound `CCN1C[C@H]2CCN(C(C)=O)CC[C@H]2S1(=O)=O`, the Percent Effect is -50.9%.

Take `COc1ccccc1CNC(=O)N1CCCC(c2nncn2C)C1` (stereo not given): the Percent Effect was 25.8%.

`Cc1nn(C)c(C)c1C1CCCN1Cc1nc(-c2ccco2)oc1C` (stereo not given): the Percent Effect stood at 22.6%.

Regarding `Cc1nc(C)n(CC2CCCCN2CCS(C)(=O)=O)n1` (stereo not given), the Percent Effect is -15.8%.

For `COCCN1C(=O)[C@]2(CC[C@@H]3CN(C(=O)NCC(C)C)C[C@@H]32)N=C1C`, the Percent Effect is -11.7%.

Take `O=C(c1ccnnc1)N1C[C@@H](OCC2CCOCC2)[C@H]2OCCC[C@H]21`: the Percent Effect is -14.6%.

As to `CCOC(=O)c1sc2ccsc2c1CNC(=O)C(C)(C)C#N`, the Percent Effect was determined as 16.1%.

With `Cc1cc(C)n(CCC(=O)N2CCCC(n3cncn3)C2)n1` (stereo not given), the Percent Effect worked out at 0.596%.

For `CC(C)(C)NC(=O)C1CSCN1S(=O)(=O)c1cccc(F)c1` (stereo not given), the Percent Effect is -19.4%.

Regarding `CO[C@@H]1CC[C@@H](N(C)C(=O)COc2ccc(F)cc2)[C@H]1O`, the Percent Effect was determined as 28.3%.

As to `O=C1NCCCCC1Sc1nnc(C2CC2)n1C1CC1` (stereo not given), the Percent Effect stood at 3.62%.

Take `CC(NCc1ccc(Cl)o1)c1nnc2n1CCCC2` (stereo not given): the Percent Effect is -31%.

Consider `CC(NC(=O)Cc1cccs1)c1nnc2n1CCCCC2` (stereo not given), for which the Percent Effect stood at 5.32%.

For `CN(Cc1ccccc1)C1COC2(CCN(Cc3nccs3)CC2)C1` (stereo not given), the Percent Effect was -24.7%.

Take `Cn1cc(CNCCOc2ccc(F)c(F)c2)c(-c2cccnc2)n1`: the Percent Effect is -38.1%.

Turning to `CCn1cc(N2Cc3nc(N4CCOCC4)ncc3C2=O)cn1`, the Percent Effect was -20.5%.

As to `Cc1ncnc2c1CCN(c1cc(C(F)(F)F)ncn1)CC2`, the Percent Effect came to 6.49%.

With `CC(=O)N(Cc1ncc(C)o1)C1CCN(Cc2cccc(C#N)c2)C1` (stereo not given), the Percent Effect is 9.86%.

In the case of `COC(=O)NCc1cc2n(n1)CCCN(C(C)=O)C2`, the Percent Effect amounted to 15.5%.

In the case of `Cc1cccnc1NC(=O)NC(C)Cn1cccn1` (stereo not given), the Percent Effect is 15.4%.

Consider `CN(C)S(=O)(=O)N1C[C@@H]2CC[C@H](C1)N(Cc1ccc3nsnc3c1)C2`, for which the Percent Effect is -1.59%.

In the case of `COc1ncccc1CN1CCn2c(Cn3cncn3)cnc2C1`, the Percent Effect was -13.9%.

In the case of `Cc1nc(C)n(CC2CN(Cc3cccc4c3OCCO4)CCO2)n1` (stereo not given), the Percent Effect was 23.8%.

Consider `Cc1nc(CN(C)C2CCCN(c3cccnn3)C2)no1` (stereo not given), for which the Percent Effect is -10.7%.

Regarding `Cc1ccsc1C(=O)N1C[C@@H]2CN(Cc3ccoc3)CCO[C@@H]2C1`, the Percent Effect was -11.7%.

In the case of `CC1COCCN1Cc1nc(-c2cccs2)no1` (stereo not given), the Percent Effect amounted to 20.8%.

`CCN(Cc1ccco1)C(=O)NCc1nnc2n1CCC2`: the Percent Effect was -4.02%.

As for `COCc1nc(C(=O)N2CCCCC2Cn2cc(C)cn2)cs1` (stereo not given), the Percent Effect is 5.33%.

Take `CCOc1cccc(C(=O)N2CCN(c3nccc(OC)n3)CC2)c1`: the Percent Effect worked out at 22.4%.

In the case of `CC(C)CCN1CCNC(=O)C1CC(=O)N1CCc2sccc2C1` (stereo not given), the Percent Effect was -7.76%.
